Screens deposited in PubChem BioAssay by National Center for Advancing Translational Sciences (NCATS).
MCF10A rerep – inducers of DNA re-replication in MCF 10A breast cells. Potency, µM (series often up to 46.1 µM), for the others: top-dose activity, positive = re-replication, usual class: activators. MCF 10A DNA re-replication, Hoechst nuclear intensity, 48 h. hit rate 2.9% among 350,000; further: % of control where 0% means no effect; nearly all actives have a fitted effect of over 50% in size
HT1080 IDH1KD tx – HT-1080 IDH1 knockdown cell toxicity (counter line). HT-1080 IDH1 knockdown viability, ATP luminescence, 48 h. hit rate 2% among 360,000. AID 686971. Potency, µM (doses to about 46.1 µM), without a hit: at the highest dose activity, negative = toxicity, usual class: cytotoxic;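 further: 0% = DMSO wells and -100% = cell-free medium wells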
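Using the IDH1-knockdown HT-1080 line run in the same batch and compound series as the NT line, viability after 48 h at 37 °C was determined by CellTiter-Glo luminescence and expressed as % activity.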
HT1080NT lethal – kills 2HG-producing HT-1080-NT fibrosarcoma cells; HT-1080-NT fibrosarcoma viability, CellTiter-Glo ATP luminescence, 48 h; Potency, µM (doses to about 46.1 µM), without a hit: at the highest dose activity, negative = less viability, most hits filed as cytotoxic; hit rate 1.6% among 360,000; AID 686970;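 further: NT is the 2HG producing partner of a matched IDH1 knockdown line; 0% = DMSO-treated cells and -100% = media-only wells without cells; nearly all actives have a fitted effect of over 55% in size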
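Viability by CellTiter-Glo luminescence after 48 h compound exposure at 37C of HT-1080-NT cells (750/well, RPMI, 5% FBS). % activity scaled between DMSO wells and medium-only wells, then curve-fitted and categorized by curve class.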
KB-3-1 cytotox – kills parental KB-3-1 adenocarcinoma cells; KB-3-1 viability, CellTiter-Glo ATP luminescence, 72 h; Potency, µM (titrated, usually from 46.1 µM), hits mostly cytotoxic; hit rate 1.4% among 400,000; AID 1347075; further: on the % scale 0 is the no-effect control and ±100 the full control effect; nearly all actives have a fitted effect of over 60% in size
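Cells are dispensed, compounds pinned in, plates held at 37 °C for 72 h, then CellTiter-Glo is added and luminescence read after 10 minutes. Cell line: parental KB-3-1 in phenol-red-free DMEM, 10% FBS.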
KB-V1 cytotox – kills drug-selected multidrug resistant KB-V1 cells; KB-V1 MDR cells viability, CellTiter-Glo, 72 h; Potency, µM (doses to about 46.1 µM), most hits filed as cytotoxic; hit rate 3.4% among 400,000; further: on the % scale 0 is the no-effect control and ±100 the full control effect; nearly all actives have a fitted effect of over 60% in size
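Cells of the MDR subline KB-V1 are plated, dosed with compound at multiple concentrations, and incubated 72 h at 37 degrees C; CellTiter-Glo is then added and luminescence read after 10 min.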
SW480 rerep – DNA re-replication induction in SW480 cells; SW480 DNA re-replication, Hoechst DNA content imaging, 48 h; Potency, µM (titrated, usually from 46.1 µM), without a hit: top-dose re-replication activation, usual class: activators; hit rate 1.8% among 340,000; AID 624297; further: % of control where 0% means no effect; nearly all actives have a fitted effect of over 55% in size
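Cells (250 per well) received 23 nL compound or DMSO by pin tool and were kept 48 hr at 37 C, 5% CO2. Nuclei were then stained with Hoechst for 40 min and scanned for DNA content.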
* = called active by the depositor; i = inactive; ? = inconclusive; · = not tested or not shown; ! = not confirmed by another sample; [ ] = another dose, or the depositor's remark. Shown are actives, neighbours in structure and some others; about 8% of the full set was active somewhere. The call rests on the fitted dose curve; in most records, active means well fitted curve in the direction sought with a large enough effect; inconclusive means small, poorly fitted or top-dose-only effect, or another doubt; inactive means no such curve, though single readings can be large; an effect the other way counts as inactive or inconclusive. Potency means the concentration at half of the fitted maximal effect.

SMILES | MCF10A rerep | HT1080 IDH1KD tx | HT1080NT lethal | KB-3-1 cytotox | KB-V1 cytotox | SW480 rerep
COc1cccc(N(C)C(=S)Oc2ccc3c(c2)CCCC3)n1 | 13% | · | · | · | · | 7%
Cc1cccc(-c2nc3cc(NC(=O)C4CCCO4)ccc3o2)c1 (stereo not drawn) | -56% | -3% | -14% | i | 13µM* | -59%
Cc1ccc(S(=O)(=O)Nc2ccccc2NS(=O)(=O)c2ccc(C)cc2)cc1 | · | -21% | -30% | ? | 21µM* | ·
COC(=O)CSC1=C(C#N)C(c2cccc(OC)c2)CC(=O)N1 (stereo not drawn) | 15% | -2% | 6% | ? | ? | 12%
COc1ccc(-c2oc(=O)c3cc(OC)c(OC)cc3c2C#CC2(O)CCCCC2)cc1 | 2.1µM* | 9% | 10% | i | ? | -11%[9.22 µM]
O=C1N/C(=C\c2ccc(O)cc2)C(O)=C1C=NCc1ccccc1 | 10µM* | -1% | ? | ? | ? | 1%
CCCCOC(=O)CSC1=C(C#N)C(c2ccccc2OCC)C(C#N)C(=O)N1 (stereo not drawn) | ? | -15% | -6% | i | ? | 10µM*
COc1cc(OC)c2c(-c3cccc(-c4ccc(N(C)C)cc4)c3)cc(=O)oc2c1 | ? | 1.3µM* | ? | 2.6µM* | ? | 4.1µM*
COc1ccccc1CN1CCN(C2CCN(C(=O)Nc3ccccc3)CC2)C(=O)C1=O | · | · | · | i | i | ·
Cc1cc(C)c2sc(NC(=O)c3ccc([N+](=O)[O-])o3)nc2c1 | 21µM* | 15% | 13% | ? | i | ?
Cc1ccc(C(=O)C(C)OC(=O)c2cc3cc([N+](=O)[O-])ccc3oc2=O)cc1 (stereo not drawn) | -6% | 11µM* | -15% | i | i | 0%
CCN(CC)CCOc1ccc(/C(=C(/Cl)c2ccccc2)c2ccccc2)cc1 | 4.1µM*! | 18µM*! | 18µM* | ? | ? | -6%
N#Cc1cc2ccccc2nc1SCC(=O)Nc1ccc(S(=O)(=O)N2CCCC2)cc1 | 24% | -26% | -19% | i | 4.1µM* | 14%
Cc1ccccc1OCCSc1nc2ccc(NC(=O)c3cccs3)cc2s1 | · | · | · | ? | i | ·
O=C(c1cc2sccc2n1Cc1ccccc1)N1CCc2ccccc21 | -7% | ? | -22% | i | 10µM* | -5%
Cc1ccc(Sc2c(C)nn(C(=O)c3ccc(Br)cc3)c2C)cc1 | · | · | · | i | i | ·
CCN(CC)c1ccc(NC(=O)CSc2nnc(C)c(=O)[nH]2)cc1 | · | · | · | i | ? | ·
c1ccc(NC2=Nc3cccc4cccc2c34)cc1 | -39% | -9% | -7% | i | i | -3%
CC(=O)C[C@H]1c2cc(C(F)(F)F)ccc2S(=O)(=O)N1Cc1ccccc1 | -3% | 1% | -2% | i | ? | -5%
C=C(C)COc1ccc(-c2ncnc(C(F)(F)F)c2-c2ccc(OC)cc2)c(O)c1 | ? | -16% | -18% | ? | ? | ?
C=CCN(CC=C)C(=O)Nc1cc(Cl)ccc1OC | -3% | -14% | 15% | i | 15µM* | -2%
C=CC[C@@H](CC(=O)N[C@H](CO)Cc1ccccc1)C(=O)N[C@H](COC(=O)[C@@H](CC=C)Cc1ccc(F)cc1)C(C)(C)C | ? | -22% | ? | 21µM* | i | ?
COc1cc2c(cc1OC)C(c1ccc(O)cc1)NCC2 (stereo not drawn) | 0% | 7% | 0% | i | i | -2%
CCCN(C(=O)COc1cc(=O)n(CC)c2ccccc12)c1ccc(C(C)C)cc1 | · | · | · | ? | 13µM* | ·
COc1ccc2[nH]cc(CCN3C(=O)CCC3=O)c2c1 | -3% | 20% | 17% | i | ? | 2%
CC(C)[C@H](NC(=O)c1ccccc1)C(=O)NC1CCCCCCC1 | -6% | 1% | -7% | i | ? | -13%
